Screening results from PubChem BioAssay.
A selection: hits, their analogues and other compounds. The true share with any hit is near 3.5%.
TEAD-YAP block = TEAD-YAP interaction inhibition, primary screen, TEAD-YAP interaction inhibitor project, luminescence, HEK-TIYL cells | TEAD-Gal4/YAP UAS-luciferase luminescence | inhibition, % at 9.12 µM | actives 1.4% (n = 640,000); in the data active = inhibition above about 32%
GPR151 ag = activators of human GPR151, primary screen, cell-based, PathHunter beta-arrestin, luminescence. actives 1% (n = 650,000). activation, % at 11.2 µM. G-protein coupled receptor 151 (Homo sapiens), Q8TDV0. PathHunter beta-arrestin GPR151 cells; in the data active = activation above about 4.9%
FBW7 act = FBW7 E3 ligase activators, primary screen, biochemical, AlphaScreen, human; AlphaScreen FBW7–phospho-cyclin E peptide binding, activator screen; normalized activity (activation), % at 26.1 µM; actives 0.13% (n = 650,000); AID 1259310, 2017; in the data active = normalized activity above about 1.9%;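 also: purified mutant Fbw7 with reduced substrate affinity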
MITF inh = MITF inhibitors, primary screen, biochemical, AlphaScreen, human. AID 1259374, 2018. actives 0.91% (n = 650,000). AlphaScreen MITF homodimerization, bead proximity signal. Microphthalmia-associated transcription factor (Homo sapiens), O75030. inhibition, % at 2.6 µM; in the data active = inhibition above about 50%
Target sequence (O75030 whole entry, looked up): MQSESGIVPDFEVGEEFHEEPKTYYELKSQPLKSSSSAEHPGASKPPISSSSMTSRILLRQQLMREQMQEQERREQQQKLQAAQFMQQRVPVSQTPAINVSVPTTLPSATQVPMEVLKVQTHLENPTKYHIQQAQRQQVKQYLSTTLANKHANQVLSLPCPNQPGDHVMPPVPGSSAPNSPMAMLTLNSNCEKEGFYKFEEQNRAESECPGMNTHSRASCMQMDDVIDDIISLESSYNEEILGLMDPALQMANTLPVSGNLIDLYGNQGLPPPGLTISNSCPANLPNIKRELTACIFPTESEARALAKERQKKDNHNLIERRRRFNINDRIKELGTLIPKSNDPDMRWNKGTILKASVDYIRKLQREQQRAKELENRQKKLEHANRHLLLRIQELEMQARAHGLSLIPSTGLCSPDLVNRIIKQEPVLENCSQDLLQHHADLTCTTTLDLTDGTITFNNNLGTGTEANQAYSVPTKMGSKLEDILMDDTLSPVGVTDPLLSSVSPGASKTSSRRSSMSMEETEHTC
GPR151 confirm = GPR151 activators, triplicate retest, confirmation, cell-based, PathHunter beta-arrestin, luminescence. 6,700 tested, under 10 active. AID 1508609, 2020. shares compounds with GPR151 ag. GPR151 PathHunter beta-arrestin cells, 90 min; % of EA-reagent control over plate median. activation, % at 11.2 µM;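 active = mean percent activation across replicates above the confirmation screen cutoff of 4.91%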
GPR119 ag = GPR119 activators in beta-arrestin cells, counter-screen for GPR151 activator project, cell-based, PathHunter beta-arrestin, luminescence, triplicate. shares compounds with GPR151 ag. 90 min; 0 = compound-well median, 100 = enzyme-acceptor control. activation, % at 11.2 µM. actives 0.3% (n = 6,700). AID 1508611, 2020;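 active = mean percent activation in the counterscreen above 29.09%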;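 also: counterscreen on off-target GPR119 to flag nonselective hits from the GPR151 activator screen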
Large screens that a line does not name were inactive (follow-up assays come after a bar, where shown).

COc1ccc(NC(=O)CCCCCN2C(=O)c3cccc([N+](=O)[O-])c3C2=O)c(OC)c1	GPR151 ag 7.9 | GPR151 confirm inactive | GPR119 ag inactive
CC(=O)c1ccc(NC(=O)COc2cc(C)ccc2C(C)C)cc1	none
Cc1noc(C(=O)Nc2c(C)nn(Cc3ccccc3)c2C)c1Cl	GPR151 ag 5.3 | GPR151 confirm inactive | GPR119 ag inactive
N=C1/C(=C\c2ccc(SCc3ccco3)o2)C(=O)N=C2SC(N3CCCC3)=NN12	none
CC(C(=O)c1ccc(-c2ccccc2)cc1)[n+]1ccccc1 (stereo not drawn)	none
Cc1ccc(C)c(Cn2c(C(=O)O)c(CNCC(C)c3ccccc3)c3ccccc32)c1 (stereo not drawn)	none
Cc1cccc(OCC(=O)Nc2ccc(Cc3ccc(NC(=O)COc4cccc(C)c4)cc3)cc2)c1	none
O=C(CSc1nc2cc(C(=O)NCC3CCCO3)ccc2c(=O)n1Cc1ccco1)NC1CCCC1 (stereo not drawn)	none
CC1CCCC(C)N1C(=O)Cn1c(C(F)(F)F)nc2ccccc21 (stereo not drawn)	GPR151 ag 12 | GPR151 confirm inactive | GPR119 ag inactive
COc1cccc(C(=O)COC(=O)c2ccc3c(c2)OCO3)c1	GPR151 ag 5.3 | GPR151 confirm inactive | GPR119 ag inactive
CC(=O)Oc1ccc2c(=O)c(Oc3ccccc3)c(C(F)(F)F)oc2c1	none
Cc1cccc(NCC(=O)c2ccc(Cl)c(Cl)c2)c1	none
Cc1ccc(-c2csc3nnc(SCC(=O)NC(N)=O)n23)cc1	GPR151 ag 6.3 | GPR151 confirm inactive | GPR119 ag inactive
CC1CCCC(NC(=O)C2CCN(S(=O)(=O)c3ccc4c(c3)OCC(=O)N4)CC2)C1C (stereo not drawn)	none
CC(=O)Nc1ccc(-c2nc3ccc(NC(C)=O)cc3s2)cc1	none
COc1cccc(NC(=O)N2CCNCC2)c1	GPR151 ag 23 | GPR151 confirm inactive | GPR119 ag inactive
CC(=O)Nc1ccc(C(C(F)(F)F)(C(F)(F)F)C(F)(F)F)cc1[N+](=O)[O-]	GPR151 ag 5.0 | GPR151 confirm inactive | GPR119 ag inactive
COc1cc(/C=C2\SC(N3CCN(CCO)CC3)=NC2=O)ccc1O	none
CC(=O)Nc1ccc(OCC(O)CN2CCN(CCO)CC2)cc1 (stereo not drawn)	none
Cc1cccc(CCNC(=O)NCc2noc3ccccc23)c1	GPR151 ag 14.5 | GPR151 confirm inactive | GPR119 ag inactive
O=C(CN(Cc1ccccc1)S(=O)(=O)c1ccc(Br)cc1)Nc1ccccc1Cl	GPR151 ag 6.0 | GPR151 confirm inactive | GPR119 ag inactive
c1ccc(C2=NCCCO2)cc1	GPR151 ag 10 | GPR151 confirm inactive | GPR119 ag inactive
Cc1c(-c2ccccc2)sc2nc[nH]c(=O)c12	GPR151 ag 12 | GPR151 confirm inactive | GPR119 ag inactive
CCc1cccc(NC(=O)c2sccc2S(=O)(=O)N(C)c2ccc(C)cc2)c1	GPR151 ag 6.0 | GPR151 confirm inactive | GPR119 ag inactive
CC(C)N(CCNc1nc(-c2ccc(C(=O)NC3CC3)cc2)nc2c1ncn2-c1ccccc1)C(C)C	none
COc1ccc(NS(=O)(=O)c2cc3c(cc2C)N(C)CCO3)c(OC)c1	GPR151 ag 7.3 | GPR151 confirm inactive | GPR119 ag inactive
CCCCOc1ccccc1C(=O)NNC(=S)NC(C)=O	none
COc1cc(Br)cc2cc(C(=O)Nc3ccc(O)cc3)c(=O)oc12	GPR151 ag 7.6 | GPR151 confirm inactive | GPR119 ag inactive
Cc1ccccc1Nc1nc(N)nc(COC(=O)c2ccc(C#N)cc2)n1	none
CCOc1ccc(-n2nc(C(=O)Nc3ccc(OC)c(OC)c3)c3ccccc3c2=O)cc1	GPR151 ag 5.6 | GPR151 confirm inactive | GPR119 ag inactive
Cc1cccc(OCC(=O)Nc2cccc(C(=O)O)c2C)c1	GPR151 ag 6.0 | GPR151 confirm inactive | GPR119 ag inactive
C[C@@H]1CN(Cc2ccc3c(c2)CN(Cc2ccc4c(c2)CCO4)CCO3)C[C@H](C)O1	GPR151 ag 6.5 | GPR151 confirm inactive | GPR119 ag inactive
Cc1cccc(NC(=O)Nc2nnc(N3CCCCC3)s2)c1	GPR151 ag 5.6 | GPR151 confirm inactive | GPR119 ag inactive
Cc1cc(NC(=O)COc2cc(F)ccc2[N+](=O)[O-])n(-c2ccccc2)n1	GPR151 ag 15 | GPR151 confirm inactive | GPR119 ag inactive
N#Cc1c(N)n(CCNC(=O)c2cccc(C(F)(F)F)c2)c2nc3ccccc3nc12	none
COc1cccc(CNC(=O)c2cc3ccc(-c4cn[nH]c4)cc3n2CCCO)c1	GPR151 ag 5.5 | GPR151 confirm inactive | GPR119 ag inactive
CC(=O)c1ccc(OCCN2CCCCC2)cc1	none
CCCCC(c1nnnn1CCOC)N1CCN(c2ccc(F)cc2)CC1 (stereo not drawn)	none
CCN(CC)c1ccc2c(C)cc(=O)oc2c1	none
COc1ccccc1Cc1noc(-c2ccc(I)cc2)n1	none
CCN(CC)c1ccc(/C=N/NC(=O)c2ccccc2Cl)c(O)c1	GPR151 ag 7.3 | GPR151 confirm inactive | GPR119 ag inactive
CC1(C)CC(=O)C2=C(C1)N(c1cccc([N+](=O)[O-])c1)C(N)=C(C#N)C2c1cccnc1 (stereo not drawn)	none
COc1ccccc1C(=O)Nc1ccc2oc(-c3ccc(C(C)(C)C)cc3)nc2c1	GPR151 ag 6.2 | GPR151 confirm inactive | GPR119 ag inactive
Cc1ccc(C(=O)COC(=O)c2ccc(N3C(=O)C4C5C=CC(C5)C4C3=O)cc2)cc1[N+](=O)[O-] (stereo not drawn)	none
CC(C(=O)O/N=C(\N)c1ccncc1)c1ccc([N+](=O)[O-])cc1 (stereo not drawn)	GPR151 ag 21.4 | GPR151 confirm inactive | GPR119 ag inactive
CC(C)(C)NCCN1CCn2c1nc1ccccc12	none
COC(=O)C(CCSC)NC(=O)c1ccc(Cl)cc1Cl (stereo not drawn)	GPR151 ag 9.7 | GPR151 confirm inactive | GPR119 ag inactive
COc1ccc(NS(=O)(=O)c2ccc(C(=O)OCc3ccc(C#N)cc3)cc2)cc1	none
CONC(=O)Nc1ccccc1[N+](=O)[O-]	none
Cc1nc(N/N=C/c2ccccc2O)cc(-c2ccccc2)n1	none
CCN1CCN(c2ncnc3sc(C(=O)Nc4ccc(F)cc4)c(C)c23)CC1	GPR151 ag 5.2 | GPR151 confirm inactive | GPR119 ag inactive
CCOC(=O)CNC(=O)c1cc(C)c(-c2ccccc2)s1	none
